Only some compounds are listed: those with a hit (about 2.9% of all), similar ones and a draw of the others.
TSHR antagonist = human thyrotropin receptor antagonism; AID 504810; actives 0.2% (n = 330,000); TSHR-expressing cells, TSH-stimulated cAMP HTRF, 2 h; hits give low values; activity change, negative = inhibition, % at 11.5 µM;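 active = activity change below a set negative limit, meaning inhibition stronger than a set level, cut at about -70% in these data; inconclusive = activity change between two set negative limits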; also: % is scaled to controls: 0 for no effect and ±100 for the full control effect
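Read-out is FRET at 665 nm (cryptate excitation 337 nm) from a cryptate-tagged anti-cAMP antibody, competed by cell cAMP against cAMP-d2. Compounds are tested on freshly harvested TSHR cells challenged with 4nM TSH (EC80) for 2 hours at 37 deg C.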
D3 antag = antagonists of human D3 dopamine receptor; P35462; D3R cells, DiscoveRx beta-arrestin luminescence, antagonist mode; hits give low values; max response, negative = inhibition, %; actives 2.5% (n = 360,000); AID 652054; in the data active = max response below about -50%; inconclusive = no clear call, values can overlap the other calls; also: % is scaled to controls: 0 for no effect and ±100 for the full control effect
Target sequence (P35462 whole entry, looked up): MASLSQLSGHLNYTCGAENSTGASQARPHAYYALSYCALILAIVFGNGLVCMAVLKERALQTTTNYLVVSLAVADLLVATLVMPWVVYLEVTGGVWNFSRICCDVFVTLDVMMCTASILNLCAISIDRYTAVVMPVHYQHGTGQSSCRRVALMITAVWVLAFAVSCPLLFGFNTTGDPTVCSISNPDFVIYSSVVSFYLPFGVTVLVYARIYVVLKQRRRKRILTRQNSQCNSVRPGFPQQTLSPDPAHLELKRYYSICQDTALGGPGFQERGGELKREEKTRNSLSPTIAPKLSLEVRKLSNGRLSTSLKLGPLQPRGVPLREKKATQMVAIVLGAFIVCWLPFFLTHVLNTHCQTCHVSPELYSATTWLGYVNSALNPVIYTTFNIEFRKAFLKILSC
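Cells plated overnight at 1500 cells/well, then exposed to library compounds with dopamine controls for 90 minutes at 37 degrees C. DiscoveRx reagent added for 30–60 minutes at room temperature; luminescence read, quantitative HTS format.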
D3 ag = activates the human D3 dopamine receptor | P35462 | D3R DiscoveRx beta-arrestin cells, luminescence, 90 min | actives 0.58% (n = 410,000) | max activation, % | AID 652048; in the data active = max activation above about 30%; also: 0% is about no effect
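Agonist mode: compounds and dopamine controls were applied to plated cells for 90 min at 37 degrees C after an overnight attachment at 1500 cells/well. Luminescent read-out followed 30 - 60 minutes at room temperature with DiscoveRx detection reagent.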
B2AR arrestin = beta2AR (human) beta-arrestin recruitment activity; actives 0.02% (n = 330,000); AID 492947; P07550; beta-arrestin recruitment to beta2AR, cell-based reporter; Potency, µM (titrated, usually from 46.1 µM), for inactives: at the top dose activation, usual class: activators; active = well fitted activation curve with a large enough effect; inconclusive = small, poorly fitted or top-dose-only effect;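 also: potency is read from the fitted curve at half-maximal effect; 0% = DMSO controls and full agonism = EC100 isoproterenol or metaproterenol; nearly all actives have a fitted effect of over 65% in size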
The depositor's hits bear a star; u = inconclusive; x = not tested or not shown.

SMILES | TSHR antagonist | D3 antag | D3 ag | B2AR arrestin
COc1ccccc1/C=C/CN1CCCC(CO)(CCc2ccccc2)C1 (stereo not given) | 9 | -96* | -23 | 0%
O=C(NCc1cccs1)c1ccc2c(c1)N(Cc1cccc(F)c1)C(=O)c1ccccc1S2 | x | x | -9 | x
O=c1ccc2c(-c3ccccc3)c3ccc(O)cc3oc-2c1 | 34 | 33 | 12 | 0%
CCC1(C)Cc2c(C#N)c(N)sc(=S)c2CO1 (stereo not given) | 13 | -85* | -6 | 0%
Cc1nc(-c2ccc(Cl)cc2)sc1CCNC(=O)C(=O)Nc1ccc2c(c1)OCCO2 | x | x | 6 | x
COc1ccc2c(c1)C=C(CN1CCN(Cc3ccccc3C)C(CCO)C1)CO2 (stereo not given) | -1 | u | -24 | -2%
Cc1nn(Cc2ccc([N+](=O)[O-])cc2)c(=O)n1-c1c(F)cccc1F | 4 | -61* | 1 | 0%
CC(=O)c1ccc(-c2cccc(-c3cc(=O)oc4ccc(C(C)(C)C)cc34)c2)cc1 | -13 | 37 | 39* | 7%
COc1cc(CN2CCCC(C)C2)ccc1OCc1ccccc1 (stereo not given) | 1 | -62* | -12 | -1%
O=[N+]([O-])c1ccc(CN2CCC(Cc3ccccc3)CC2)cc1 | -3 | u | -18 | 1%
COc1ccc(N2CCN(C(=O)Cn3nc(Cc4cccnc4)c4ccccc4c3=O)CC2)cc1 | x | x | 70* | x
CC1=C(CO)C(=O)OC([C@@H](C)C2CC[C@H]3C4C[C@H]5O[C@]56[C@@H](O)C=CC(=O)[C@]6(C)C4CC[C@]23C)C1 (stereo not given in full) | -39 | -136* | -67 | 0%
S=C(Nc1ccc(Cl)cc1)NC1CC2CCC(C1)N2Cc1ccccc1 (stereo not given) | 9 | -76* | -14 | 0%
O=C(O)c1cc(O)c2c(c1)[C@H]([C@H]1c3cc(C(=O)O)cc(O)c3C(=O)c3c(O[C@@H]4O[C@H](CO)[C@@H](O)[C@H](O)[C@H]4O)cccc31)c1cccc(O[C@@H]3O[C@H](CO)[C@@H](O)[C@H](O)[C@H]3O)c1C2=O | x | x | -8 | x
O=S(=O)(c1ccccc1)c1nc(-c2ccc(F)cc2)oc1NCc1ccccc1 | x | x | 7 | x
COc1ccc(CN2CCc3ccccc3C2)c(OC)c1OC | -2 | -75* | -30 | -1%
COc1ccc([C@H]2CC(=O)C=C(c3ccc(C(=O)O)cc3)C2)cc1OC | -1 | 2 | 31* | 0%
Cc1ccc2c(c1)C(=C(C#N)C#N)C(=O)N2CCN1CCOCC1 | 3 | -15 | -2 | -1%
COc1cccc(NC(=O)Cn2nnc(C(=O)NCc3cccs3)c2N)c1 | -2 | 8 | -3 | -1%
CCc1ccc(S(=O)(=O)c2cn(CC(=O)Nc3ccc(C)cc3)c3ccccc3c2=O)cc1 | x | x | 6 | x
COc1cccc(N=Cc2ccc(O)cc2O)c1 | 17 | 9 | 34* | -1%
CCN(CC)CCSc1nnc2c3ccccc3n(Cc3ccccc3)c2n1 | 3 | -93* | -23 | -1%
COc1cc(OC)c(OC)cc1/C=C/C(=O)c1ccc(NS(=O)(=O)c2ccc(C)cc2)cc1 | -39 | 97 | 31* | 1%
CCC(c1nnnn1-c1ccc2c(c1)OCCO2)N1CCN(c2ccccc2)CC1 (stereo not given) | x | 68 | 4 | x
Cc1ccc(Cl)cc1N1CCN(C(=O)Cn2c(-c3cccs3)cc3cc(F)ccc32)CC1 | x | x | 8 | x
SMILES | TSHR antagonist | D3 antag | D3 ag | B2AR arrestin
CCOC(=O)C1=C(c2ccccc2)N=c2s/c(=C\c3cccc(O)c3)c(=O)n2C1c1cccs1 (stereo not given) | -31 | -12 | -10 | 3%
C=CCn1c(-c2ccccc2)c[nH]c1=S | 45 | -68* | -3 | u
Clc1ccc(-n2nnnc2-c2cnc(-c3ccncc3)nc2-c2cccs2)cc1 | -9 | 10 | 0 | 0%
C=C(C)Cn1c(SCC(=O)c2ccccc2)nc2sc3c(c2c1=O)CCCC3 | x | x | 1 | x
COc1ccc(S(=O)(=O)Nc2ccccc2C(=O)Nc2nc(-c3ccc(F)cc3)cs2)cc1OC | -88* | 21 | 8 | 0%
C=CCc1ccc(OCCCN2CCCC(C)C2)c(OC)c1 (stereo not given) | 14 | -79* | -9 | 0%
CSc1ccc(CNC(=O)C2(C)CCCN(C(C)=O)C2)cc1 (stereo not given) | x | 11 | -6 | x
CCN1CCCC1CNC(=O)CCNC(=O)c1cc(OC)c(OC)c(OC)c1 (stereo not given) | 5 | 18 | 7 | 0%
CCOC(=O)N1CCN(C(=O)c2cc3c(-c4cccc(OC)c4)nn(C)c3s2)CC1 | 1 | 52 | 7 | 0%
COc1ccccc1N1CCN(C2CCCN(C(=O)c3ccccn3)C2)CC1 (stereo not given) | 0 | -6 | -10 | 0%
CN1CCN(/N=C/c2ccc(-c3ccccc3)cc2)CC1 | 20 | -21 | -14 | 0%
Fc1ccc(NC(=S)NC2CC3CCCC(C2)N3Cc2cccs2)cc1 (stereo not given) | -7 | -54* | -16 | 3%
CC1(C)C[C@H](O)[C@]2(CO)[C@H](O)C[C@]3(C)C(=CCC4[C@@]5(C)CC[C@H](O)C(C)(C)C5CC[C@]43C)[C@@H]2C1 (stereo not given in full) | 0 | -84* | -7 | 0%
CC(=O)NCCNC(=O)C1Cc2c(-c3cccc(NC(C)=O)c3)ccnc2O1 (stereo not given) | x | -29 | 4 | x
CCOC(=O)c1c(C)oc2c(Cl)cc(NS(=O)(=O)c3ccc(Cl)c(C)c3)cc12 | x | x | -6 | x
CCOc1ccc(CCNS(=O)(=O)c2cc(Br)cc3c2N(C(C)=O)CC3)cc1OCC | x | x | -17 | x
COc1cccc(C(=O)N2c3ccc(C)cc3C(C)(c3ccccc3)CC2(C)C)c1 (stereo not given) | x | x | -5 | x
Cc1noc(C)c1COc1ccc(C(=O)NCC2CCCO2)cc1 (stereo not given) | -1 | -52* | -6 | 0%
NC(=O)SCC(=O)Nc1ccc(Cl)cc1 | 17 | -53* | -11 | 0%
COc1ccc(CNC(=O)c2ccc3c(c2)N(C)CCS3)cc1 | -11 | u | -16 | -1%
CCC1Nc2ncnc(N3CCN(c4ccccc4)CC3)c2N(Cc2ccccc2)C1=O (stereo not given) | -19 | -142* | -60 | 0%
C[C@H](/C=C/[C@H](C)C(C)(C)O)[C@H]1CC[C@H]2/C(=C/C=C3C[C@@H](O)C[C@H](O)C3)CCC[C@]12C | x | x | 7 | x
COc1ccc(CNC(=O)Cc2ccc(NC(=O)N3CCCCc4ccccc43)cc2)cc1 | x | x | -7 | x
CC[C@]12c3[nH]c4cc(-c5ccco5)ccc4c3CCN1C(=O)[C@@H](CC(=O)NCCCOC)C[C@@H]2C(=O)N1CCN(C(=O)c2ccco2)CC1 | 0 | 0 | 43* | -1%
Cc1cccc(N2C(=O)N(c3ccccc3C)C3CS(=O)(=O)CC32)c1 (stereo not given) | x | -53* | -9 | x
SMILES | TSHR antagonist | D3 antag | D3 ag | B2AR arrestin
Cc1ccc(C)c(N2CCN(C(=O)c3ccc(-c4nc(COc5ccccc5)c(C)o4)cc3)CC2)c1 | x | x | 6 | x
O=C1C=CC(=O)N1CCNc1ncc(C(F)(F)F)cc1Cl | -32 | -113* | -12 | 0%
O=C(NCc1nnnn1-c1ccccc1)c1ccc2ccccc2c1 | x | -6 | 105* | x
COCCNC(=O)CCC(=O)N1Cc2cccc(OC)c2Oc2ncccc21 | x | x | -2 | x
COc1ccc(C(=O)NC(=S)Nc2cc3oc4ccccc4c3cc2OC)cc1 | -1 | 35 | 31* | -1%
CC(C)Oc1ccc(CNC(=O)C2CCN(Cc3cc4ccccc4n3Cc3ccccc3)CC2)cc1 | x | x | -12 | x
S=C(N/N=C/c1cccc2ccccc12)Nc1cccc(Cl)c1 | -9 | -54* | -12 | 0%
CCCNS(=O)(=O)c1ccc(CCC(=O)Nc2cc(Cl)ccc2Oc2ccccc2)cc1 | -12 | 31 | 30* | 0%
